Assay outcomes from PubChem BioAssay.
Sampled rows, rich in hits. Any-hit rate of the full collection: about 21%.
NS1 function inh: inhibitors of influenza NS1 protein function | Potency, µM (highest dose often 46.1 µM), for inactives: at the highest dose activity, positive = more growth | hit rate 0.4% among 270,000 | AID 2326; calls by dose curve; note: potency is the fitted concentration of half-maximal effect; actives are rising curves; nearly all actives have a fitted effect of over 50% in size
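Recovery from NS1-induced slow growth read by OD600 in budding yeast switched to galactose assay medium (pH 6.0, -URA) at 1:100 dilution. Compound 23 nl per well; the matching strain lacking NS1 serves as control.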
Shiga toxin inh: blocks Shiga toxin action in Vero cells. Vero cells, Shiga toxin protein synthesis inhibition reporter. inhibition, % at 38.7 µM. hit rate 9.2% among 290,000; in the data active = inhibition mostly above about 28%, no sharp cut-off; inactive = mostly below about 43%; note: 0% is about no effect
Pf growth 48h: inhibits P. falciparum growth in the first generation, 48 h. Potency, µM (series often up to 28.7 µM), for inactives: at the top dose activity change, negative = inhibition, hits mostly inhibitors. P. falciparum luciferase growth in erythrocytes, 48 h. hit rate 5.9% among 310,000; note: potency is the fitted concentration of half-maximal effect; % is set by controls: 0 for no effect and ±100 for the full control effect
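First compound was added to culture medium, then infected red cells at 0.1% parasitemia and 2% hematocrit (final). After incubation at 37 C under 5% CO2, luciferase detection reagent was dispensed and light output recorded.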
Pf growth 96h: inhibits malaria parasite growth, 96 h | P. falciparum luciferase reporter growth, 96 h | Potency, µM (series often up to 28.7 µM), for inactives: at the top dose activity change, negative = inhibition, actives largely listed as inhibitors | hit rate 6.9% among 320,000 | AID 504834; note: potency is the fitted concentration of half-maximal effect; % is set by controls: 0 for no effect and ±100 for the full control effect
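Two-generation exposure (96 h) targets delayed-death phenotype. Reporter parasites carrying integrated firefly luciferase, in red cells at 2% hematocrit and 0.05% parasitemia final, kept at 37 C, 5% CO2; luminescence loss indicates inhibition.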
CHX counter: counter-screen for Shiga toxin inhibitors: cycloheximide protein synthesis inhibition. max response, %. cell reporter, cycloheximide protein synthesis inhibition counterscreen. hit rate 12% among 300,000; in the data active = max response mostly above about 13%, no sharp cut-off; inactive = mostly below about 14%; note: read at 38.3 µM for the half of the compounds with a filed dose; 0% is about no effect
Numbers without * were called inactive; u = inconclusive; x = not tested or not shown; [ ] = remark or other dose. Unless noted, calls come from the whole dose curve; as a rule, active = well fitted inhibition curve with a large enough effect; inconclusive = small, poorly fitted or top-dose-only effect, or another doubt; inactive = no such curve, though single readings can be large or run the other way.

SMILES	NS1 function inh	Shiga toxin inh	Pf growth 48h	Pf growth 96h	CHX counter
Cc1csc(=N)n1-c1ccc(Cl)cc1	-54.9%	176.0*	133.5%	45.0%	58.9*
O=C(CNC(=O)c1ccccc1)N/N=C/c1cccs1	1.2%	29.8	43.7%	u	-1.2
Cc1cccc(NC(=O)CSCC(=O)Nc2cccc3ncccc23)c1	x	x	u	3.9%	x
CN(C)[C@@H]1C(=O)C(C(N)=O)=C(O)[C@]2(O)C(=O)C3=C(O)c4c(O)cccc4[C@](C)(O)[C@H]3C[C@@H]12	15.0%	x	x	x	x
O=C(Nc1cccc(S(=O)(=O)C(F)F)c1)c1ccc(Cl)c(S(=O)(=O)N2CCOCC2)c1	19.7%	-9.3	9.28µM*	x	10.2
N/C(=N\OC(=O)c1ccc(Cl)cc1)c1[nH]ncc1Br	-2.8%	94.7*	233.2%	381.3%	64.1*
O=C(c1ccc2nc(N3CCOCC3)sc2c1)N1CCN(C(=O)c2ccco2)CC1	-12.2%	-6.0	x	91.9%	-3.2
CCOc1ccc(NC(=O)C2Cc3ccccc3CN2S(=O)(=O)CC)cc1 (centres undefined)	x	45.5	u	u	27.8
CC(=O)Nc1ccc(NC(=O)c2c(C)nn(-c3ccccc3)c2Cl)cc1C	-0.5%	27.7	6.5%	14.0%	-2.4
CCOC(=O)c1[nH]c2c(c1C)C(=O)CC(c1ccco1)C2 (centres undefined)	-15.1%	9.0	13.1µM*	13.9%	6.3
O=C(CSc1ccccn1)Nc1cccc([N+](=O)[O-])c1	x	34.2*	-3.0%	1.5%	32.3*
CC1CCC/C(=C\Nc2ccc(O)cc2)C1=O (centres undefined)	9.3%	80.5*	15.6%	6.4%	52.2*
CC(C)C(C)NC(=O)COC(=O)C1CCN(S(=O)(=O)c2ccc3c(c2)OCCO3)CC1 (centres undefined)	x	x	0.7%	9.1%	x
CCc1cc2c(=O)oc(-c3ccccc3F)nc2s1	-90.9%	x	2.9%	-5.2%	14.4*
C/C(=N\Nc1cccc(Cl)c1)C1(C)N(O)C(C)(C)C(c2ccco2)=[N+]1[O-] (centres undefined)	-3.3%	73.7*	7.38µM*	u	30.1*
COc1cc2c(cc1OC)CN(Cc1ccc(C)s1)CC2	-0.7%	-11.2	x	4.2%	-3.4
COc1ccccc1-c1cc(C(=O)NCc2cccs2)no1	-14.7%	27.9	48.4%	3.7µM*	12.3
CCOC(=O)c1[nH]ncc1CN1CCCC(C(=O)c2ccc(C(C)(C)C)cc2)C1 (centres undefined)	-3.9%	22.3	-9.5%	11.2%	-1.8
CCN(CC)C(=O)CS(=O)(=O)CC(=O)Nc1cc(OCCOC)c(Cl)cc1Cl	0.3%	8.7	-9.9%	u	-2.0
Cn1c(=O)c2[nH]c(Nc3ccccc3)nc2n(C)c1=O	-0.5%	0.7	-4.6%	u	-1.3
Cc1ccc(C(=O)NC2CCCC2)cc1S(=O)(=O)N1CCCCC1	12.8%	-9.1	-29.7%	27.8%	-2.4
COc1ccc(OC)c(C(C(=O)NC2CCCCC2)N(C(=O)c2snc(C(N)=O)c2N)c2ccccc2OC)c1 (centres undefined)	u	-6.9	2.62µM*	-0.4%	6.3
COc1ccc(C2CC(c3ccc(C)o3)=NN2C(C)=O)cc1 (centres undefined)	-2.0%	96.6*	48.4%	u	20.8*
C=CCN(CC=C)C(=O)Nc1ccc2nc(C)sc2c1	-3.3%	14.9	-2.4%	u	14.8
COc1ccccc1N(C(=O)c1snc(C(N)=O)c1N)C(C(=O)NC1CCCCC1)c1cccc(OC)c1OC (centres undefined)	0.2%	-13.5	8.28µM*	-8.4%	1.7
SMILES	NS1 function inh	Shiga toxin inh	Pf growth 48h	Pf growth 96h	CHX counter
N#CC(C#N)=C1C=C2C=C(N3CCCCC3)CCC2CC1 (centres undefined)	1.7%	-15.2	-2.0%	1.4%	-3.4
CCCCOc1ccc(NC2=NC3(CCCC3)N=C(N)N2)cc1	-39.9%	-9.3	1.17µM*	u	-2.3
CC1C2CCC3C4CC=C5CC(N(C)C)CC[C@@]5(C)C4CC[C@@]32CN1C (some centres undefined)	x	x	15.1µM*	u	x
O=[N+]([O-])c1ccc(Cl)c(S(=O)(=O)n2ccnc2)c1	-3.9%	-6.8	2.94µM*	-4.7%	-1.2
CN(C)C(=O)Cn1cc(S(=O)(=O)Cc2ccccc2)c2ccccc21	-5.6%	15.1	35.0%	6.9%	6.9
CC(=O)Nc1ccc2nc(NC(=O)c3cccs3)sc2c1	6.5%	77.5*	132.3%	225.6%	42.9*
Cc1ccc(NC(=O)CCCN2C(=S)NC(C)(C)CC2C)cc1 (centres undefined)	x	-7.8	3.0%	0.0%	1.4
COc1ccc2nc3oc(C(=O)NCc4cccs4)cc3cc2c1	-0.1%	25.5	u	0.0%	2.9
Cn1c(CNC(=O)Cc2ccc3c(c2)OCO3)nnc1SCc1ccccc1	-2.1%	-14.2	-5.9%	20.3%	-6.6
Clc1ccc2c(c1)[C@H]1OCC[C@H]1[C@@H](c1ccco1)N2	-3.8%	65.9*	100.5%	u	24.6*
CCCC(=O)Nc1nc2ccc(OCC)cc2s1	-5.6%	72.7*	-0.2%	10.0%	46.4*
CC(OC(=O)C1CCN(S(=O)(=O)c2ccc(F)cc2)CC1)C(=O)NC1CCCCC1C (centres undefined)	x	x	u	0.0%	x
COc1cc(CCC(=O)Oc2ccc(C(C)=O)cc2)cc(OC)c1OC	-9.4%	2.4	-5.5%	16.4%	-3.7
O=[N+]([O-])c1cccc(-c2csc(CS(=O)(=O)Cc3ccco3)n2)c1	0.4%	9.7	3.3%	15.3%	15.9*
Cc1ccc(NCC(=O)Nc2ccc(Br)cc2)cc1C	-13.7%	26.9	u	u	18.1*
CN(Cc1cccc(-n2cccn2)c1)C(=O)CCc1nnc(C2CCCCC2)o1	-3.2%	54.6*	-23.6%	u	40.4*
COC(=O)CCC(=O)NC(=S)Nc1cc(Cl)ccc1Cl	-148.4%	-17.1	0.0%	32.9%	-2.6
COc1ccc(OCc2cc(C(=O)NCC3CCOCC3)no2)c(Cl)c1	-3.5%	53.8*	8.3%	u	50.8*
COc1ccc(C(C(=O)NC2CCCC2)N(Cc2cccnc2)C(=O)c2snc(C(N)=O)c2N)cc1 (centres undefined)	4.7%	-3.3	11.7µM*	13.1µM*	-5.2
Cc1cccc(N(C(=O)c2snc(C(N)=O)c2N)C(C)C(=O)NCC2CCCO2)c1 (centres undefined)	-3.9%	-5.5	17.3%	41.2%	-3.1
CC1(C)COC(/C=C/c2ccc([N+](=O)[O-])cc2)=N1	-32.2%	83.9*	u	-9.9%	55.7*
